# Measured values taken from ChEMBL document CHEMBL4513141, “CO-ADD screening of NIH (USA) - Clinical Collection” (2021).
# Values joined by “and” are separate entries in the source; they are usually repeats but may differ in a detail not shown here. Equal values may be shown once. Results with a measured potency or affinity are listed apart.
# Experiments:
# Klebsiella pneumoniae = conditions: Concentration 20 uM, ASSAY_TEST Inhibition of Bacterial Growth, detection method Absorption (OD600), MEDIA CAMHB, plate type 384well, NBS, CORNING #3640, time 18 hr
# Candida albicans = conditions: 20 µM
# Cryptococcus neoformans = conditions: Concentration 20 uM, ASSAY_TEST Inhibition of Fungal Growth, detection method Resazurin, Absorption (OD600-OD570), plate type 384well, NBS, CORNING #3640
SMILES,Inhibition (Klebsiella pneumoniae; 20 µM),Inhibition (Candida albicans),Inhibition (Cryptococcus neoformans; 20 µM),Inhibition (Klebsiella pneumoniae) [%],Inhibition (Cryptococcus neoformans) [%]
C[C@@H]1C[C@H]2[C@@H]3CCC4=CC(=O)C=C[C@]4(C)[C@@]3(F)[C@@H](O)C[C@]2(C)[C@@]1(O)C(=O)CO [DEXAMETHASONE],-0.78% and 2.8%,1.68% and 4.41%,-1.2% and -1.22%,,
CO[C@H]1O[C@@H]2O[C@@]3(C)CC[C@H]4[C@H](C)CC[C@@H]([C@H]1C)[C@@]24OO3,,19.1%,,9.17,6.04
CN1CC(=O)N2[C@H](c3ccc4c(c3)OCO4)c3[nH]c4ccccc4c3C[C@@H]2C1=O,,-1.32%,,2.98,-3.58
CCC(=C(c1ccccc1)c1ccc(OCCN(C)C)cc1)c1ccccc1,,5.96%,,0.16,1.89
NS(=O)(=O)c1cc(C(=O)O)c(NCc2ccco2)cc1Cl [FUROSEMIDE],,3.34%,,9.57,-7.53
CC(COc1ccccc1Cc1ccccc1)N1CCCCC1.O=P(O)(O)O (configuration not stated),,3.69%,,14.21,0.43
CCS(=O)(=O)CCn1c([N+](=O)[O-])cnc1C [TINIDAZOLE],,4.29%,,6.48,-11.27
CCOc1cc(N)c(Cl)cc1C(=O)NCC1CN(Cc2ccc(F)cc2)CCO1.O=C(O)CC(O)(CC(=O)O)C(=O)O (configuration not stated) [MOSAPRIDE CITRATE],,1.57%,,16.24,-5.5
COCC1=C(C(=O)OC(C)OC(=O)OC(C)C)N2C(=O)[C@@H](NC(=O)/C(=N\OC)c3csc(N)n3)[C@H]2SC1 (some centres not stated) [CEFPODOXIME PROXETIL],,4.56%,,5.41,0.11
CC(C)(C(=O)c1cccnc1)c1cccnc1 [METYRAPONE],,2.49%,,19.17,-9.27
CCc1cc(C(N)=S)ccn1 [ETHIONAMIDE],,1.99%,,13.14,-7.71
CN(C)CCCN1c2ccccc2CCc2ccccc21.Cl [IMIPRAMINE HYDROCHLORIDE],,0.7%,,11.14,0.01
CN(C)CC/C=C1/c2ccccc2COc2ccc(CC(=O)O)cc21.Cl [OLOPATADINE HYDROCHLORIDE],,4.03%,,3.13,4.6
COc1cc(OC)c(C(=O)CCCN2CCCC2)c(OC)c1.Cl,,3.75%,,10.87,-6.77
CCN(Cc1ccncc1)C(=O)C(CO)c1ccccc1 (configuration not stated) [TROPICAMIDE],,0.91%,,7.31,-7.15
COc1cc(C[C@@H](CO)[C@H](CO)Cc2ccc(O)c(OC)c2)ccc1O [(+)-SECOISOLARICIRESINOL],,4.22%,,5.83,1.62
O=C(O)c1cc2ccccc2c(Cc2c(O)c(C(=O)O)cc3ccccc23)c1O.OCCOCCN1CCN(C(c2ccccc2)c2ccc(Cl)cc2)CC1 [HYDROXYZINE PAMOATE],,5.15%,,14.51,7.04
COc1ccccc1N1CCN(CCCNc2cc(=O)n(C)c(=O)n2C)CC1.Cl [URAPIDIL HYDROCHLORIDE],,3.19%,,17.15,-6.92
CCCOc1ccc(C(=O)OCCN(CC)CC)cc1N.Cl [PROPARACAINE HYDROCHLORIDE],,0.55%,,1.6,2.64
COc1cc2c(cc1OC)C(=O)C(CC1CCN(Cc3ccccc3)CC1)C2.Cl (configuration not stated) [DONEPEZIL HYDROCHLORIDE],,3.08%,,5.21,-7.79
CC(=O)S[C@@H]1CC2=CC(=O)CC[C@]2(C)[C@H]2CC[C@@]3(C)[C@@H](CC[C@@]34CCC(=O)O4)[C@H]12 [SPIRONOLACTONE],,1.56%,,18.33,-2.8
CC(C)[N+](C)(CCOC(=O)C1c2ccccc2Oc2ccccc21)C(C)C.[Br-] [PROPANTHELINE BROMIDE],,2.52%,,18.08,-1.43
Cc1ccc(O)c([C@H](CCN(C(C)C)C(C)C)c2ccccc2)c1.O=C(O)C(O)C(O)C(=O)O [TOLTERODINE TARTRATE],,4.41%,,6.3,-7.64
CNCCCCOc1ccccc1Cc1ccccc1.Cl,,1.66%,,18.69,-8.24
Br.CN(C)CCCC1(c2ccc(F)cc2)OCc2cc(C#N)ccc21 (configuration not stated) [CITALOPRAM HYDROBROMIDE],,2.48%,,0.36,-12.2
CCCc1nc2c(C)cc(-c3nc4ccccc4n3C)cc2n1Cc1ccc(-c2ccccc2C(=O)O)cc1,,1.9%,,15,-31
COC(=O)C1=C(C)NC(C)=C(C(=O)OC(C)C)C1c1cccc2nonc12 (configuration not stated) [ISRADIPINE],,4.43%,,7.21,-5.25

SMILES,Inhibition (Klebsiella pneumoniae; 20 µM),Inhibition (Candida albicans),Inhibition (Cryptococcus neoformans; 20 µM),Inhibition (Klebsiella pneumoniae) [%],Inhibition (Cryptococcus neoformans) [%]
CC(C)(S)C(N)C(=O)O (stereo not drawn) [DL-PENICILLAMINE],,3.66%,,8.23,-9.16
COc1c2occc2cc2ccc(=O)oc12 [METHOXSALEN],,5.22%,,9.19,-0.09
COc1ccc(CN2CCN(C(c3ccc(F)cc3)c3ccc(F)cc3)CC2)c(OC)c1OC.Cl.Cl,,2.16%,,-0.73,-36.76
CC(C)(C)C(O)/C=C/c1ccc2c(c1)OCO2 (configuration not stated) [STIRIPENTOL],,4.55%,,6.61,2.5
OCCN(CCO)c1nc(N2CCCCC2)c2nc(N(CCO)CCO)nc(N3CCCCC3)c2n1 [DIPYRIDAMOLE],,2.59%,,2.81,5.59
Br.Br.O=C1CC2(CCCC2)CC(=O)N1CCNCC1COc2ccccc2O1 (configuration not stated),,3.99%,,12.27,-1.27
CC12CC3CC(C)(C1)CC(N)(C3)C2.Cl [MEMANTINE HYDROCHLORIDE],,4.09%,,12.73,-0.08
Cc1nc2n(c(=O)c1CCN1CCC(c3noc4cc(F)ccc34)CC1)CCCC2 [RISPERIDONE],,0.09%,,4.8,-0.58
CCN(CC)CC(=O)Nc1c(C)cccc1C [LIDOCAINE],,1.15%,,14.92,-4.85
Nc1nc(N)nc(-c2cc(Cl)ccc2Cl)n1.O=C(O)/C=C\C(=O)O [IRSOGLADINE MALEATE],,2.42%,,5.85,-1.72
CC(=O)OCC(=O)[C@@]12OC(C)(C)O[C@@H]1C[C@H]1[C@@H]3C[C@H](F)C4=CC(=O)C=C[C@]4(C)[C@@]3(F)[C@@H](O)C[C@@]12C [FLUOCINONIDE],,-0.27%,,13.39,-0.92
CC[C@H](C)C(=O)O[C@H]1C[C@H](O)C=C2C=C[C@H](C)[C@H](CC[C@@H](O)C[C@@H](O)CC(=O)[O-])[C@H]21.[Na+] [PRAVASTATIN SODIUM],,4.25%,,13.36,-0.35
Cl.O.O=C(c1ccc(F)cc1)C1CCN(CCn2c(=S)[nH]c3ccccc3c2=O)CC1,,3.36%,,11.14,0.24
CN1CCC(=C2c3ccccc3CCc3sccc32)CC1.O=C(O)/C=C\C(=O)O,,3.52%,,13.2,-10.62
CC1=C(/C=C/C(C)=C/C=C/C(C)=C\C(=O)O)C(C)(C)CCC1 [ISOTRETINOIN],,1.42%,,9.94,-2.4
O=C(CCNNC(=O)c1ccncc1)NCc1ccccc1 [NIALAMIDE],,4.06%,,13.86,-3.3
CC(C)OC(=O)CCC/C=C\C[C@@H]1[C@@H](CC[C@@H](O)CCc2ccccc2)[C@H](O)C[C@@H]1O [LATANOPROST],,0.35%,,18.51,-2.04
CCCCCCCCCCC[C@@H](C[C@@H]1OC(=O)[C@H]1CCCCCC)OC(=O)[C@H](CC(C)C)NC=O [ORLISTAT],,1.01%,,7.06,-4.7
CC(=O)[C@H]1CC[C@H]2[C@@H]3C[C@H](C)C4=CC(=O)CC[C@]4(C)[C@H]3[C@@H](O)C[C@]12C [MEDRYSONE],,1.89%,,12.23,-4.18
CCCc1c(OCCCCc2nnn[nH]2)ccc(C(C)=O)c1O [TOMELUKAST],,4.49%,,5.45,3.29
Cc1cnc(NC(=O)C2=C(O)c3ccccc3S(=O)(=O)N2C)s1 [MELOXICAM],,9.71%,,2.2,-3.68
CC12CCC(=O)C=C1CCC1C2CCC2(C)C1CCC2(O)C(=O)CO (configuration not stated),,3.12%,,8.14,-0.13
COc1ccc(CC2c3cc(OC)c(OC)cc3CC[N+]2(C)CCC(=O)OCCCCCOC(=O)CC[N+]2(C)CCc3cc(OC)c(OC)cc3C2Cc2ccc(OC)c(OC)c2)cc1OC.O=S(=O)(O)c1ccccc1 (configuration not stated),,3.58%,,4.87,-0.33
Cl.c1ccc(CC2=NCCN2)cc1 [TOLAZOLINE HYDROCHLORIDE],,2.51%,,3.87,-1.43
CC(CCc1ccccc1)NCC(O)c1ccc(O)c(C(N)=O)c1.Cl (configuration not stated) [LABETALOL HYDROCHLORIDE],,4.68%,,19.39,-9.04
Cl.O=c1n(CCCN2CCN(c3cccc(Cl)c3)CC2)nc2ccccn12 [TRAZODONE HYDROCHLORIDE],,3.08%,,4.82,-5.73
C[C@]12CC[C@@H]3c4ccc(OS(=O)(=O)[O-])cc4CC[C@H]3[C@@H]1CCC2=O.[Na+] [ESTRONE SODIUM SULFATE],,3.72%,,1.74,-4.65
